Lassa entry inh: Lassa virus entry inhibition; Lassa virus pseudotype entry inhibition, cell reporter; Potency, µM (series often up to 37.9 µM), for inactives: at the top dose activity change, negative = inhibition, usual class: inhibitors; actives 1.2% (n = 300,000); calls by dose curve; tested in HEK293 cells; also: potency is read from the fitted curve at half-maximal effect; % is scaled to controls: 0 for no effect and ±100 for the full control effect; nearly all actives have a fitted effect of over 50% in size
MARV entry inh: inhibitors of Marburg virus binding or cell entry; Marburg virus pseudotyped entry inhibition, cell reporter; Potency, µM (highest dose often 37.8 µM), without a hit: top-dose activity change, negative = inhibition, most hits filed as inhibitors; AID 540276; actives 1.8% (n = 300,000); calls by dose curve; tested in HEK293 cells; also: potency is read from the fitted curve at half-maximal effect; % is scaled to controls: 0 for no effect and ±100 for the full control effect
Shiga inhibitor: Shiga toxin inhibition; Vero cells, Shiga toxin protein synthesis inhibition reporter; inhibition, % at 38.7 µM; actives 9.2% (n = 290,000); AID 2315; in the data active = inhibition mostly above about 28%, no sharp cut-off; inactive = mostly below about 43%; also: 0% is about no effect
FMDV inh: blocks foot and mouth disease virus | actives 1.2% (n = 410,000) | Potency, µM (titrated, usually from 57.9 µM), without a hit: at the highest dose activity change, negative = inhibition, hits mostly inhibitors | FMDV antiviral cell-based qHTS | AID 1159524; calls by dose curve; tested in HEK293T cells; also: read-out not given here; potency is read from the fitted curve at half-maximal effect; % is scaled to controls: 0 for no effect and ±100 for the full control effect; nearly all actives have a fitted effect of over 45% in size
CHX counter: counter-screen hit for Shiga toxin inhibitors, cycloheximide; cell reporter, cycloheximide protein synthesis inhibition counterscreen; max response, %; actives 12% (n = 300,000); in the data active = max response mostly above about 13%, no sharp cut-off; inactive = mostly below about 14%; also: read at 38.3 µM for the half of the compounds with a filed dose; 0% is about no effect
HCV inh: inhibitors of hepatitis C virus infection; Huh7.5.1 HCVcc-Cre infection, luciferase reporter, 44 h; Potency, µM (doses to about 41.8 µM), for inactives: top-dose activity change, negative = inhibition, usual class: inhibitors; actives 3.4% (n = 340,000); AID 651820; active = well fitted inhibition curve with a large enough effect; inconclusive = small, poorly fitted or top-dose-only effect, or another doubt; inactive = no such curve, though single readings can be large or run the other way; also: potency is read from the fitted curve at half-maximal effect; % is scaled to controls: 0 for no effect and ±100 for the full control effect
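Reporter virus HCVcc-Cre (~0.5 moi) infects cells exposed to compound; seeding density 1,000 cells/well with 4 h settling beforehand. Luminescence, 15 sec read, taken 44 h post-infection following a 15 min RT substrate incubation.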
An asterisk follows results filed as active; ? = inconclusive; · = not tested or not shown; ! = not confirmed by another sample; [ ] = dose if it differs, or a comment. Sampled rows, rich in hits. Any-hit rate of the full collection: about 13%.

SMILES	Lassa entry inh	MARV entry inh	Shiga inhibitor	FMDV inh	CHX counter	HCV inh
COc1cccc(NC(=O)COc2cccc3c2CCNC3=O)c1	-1%	-10%	·	-6%	·	21%
COc1ccc(C2NN=C(c3ccc(C)cc3)S2)cc1OC (stereo not drawn)	·	6%[46.1 µM]	92*	31%	38*	?
COc1ccc(Cn2cnc3c(N)c(C)c(C)cc32)cc1	0%	23%[46.1 µM]	-4	-5%	11	-30%
CC(C)(CO)CNC(=O)CCc1nnc(CCCc2ccccc2)o1	·	·	36	40%	22*	15%
CN(C)Cc1ccccc1Sc1cccc2ccccc12	15µM*	21µM*	-9	?	-7	?
CC(Oc1cccc(Cl)c1)C(=O)Nc1ccccc1N1CCCC1 (stereo not drawn)	?	4%	·	-28%	·	-4%
Cc1ccc(S(=O)(=O)Nc2ccc3c(c2)C(=O)N([C@H](C)CO)C[C@H](C)[C@H](CN(C)C(=O)Nc2cccc4ccccc24)OCCCC[C@@H](C)O3)cc1	·	·	·	0%	·	·
O=C1CC(c2ccc(O)cc2)Oc2cc(O)cc(O)c21 (stereo not drawn)	0%	15%	36	-17%	14*	-5%
Cc1[nH]c2ccccc2c1/C=N/Nc1nc(Nc2ccccc2)nc(N2CCOCC2)n1	5.8µM*	0.33µM*	16	-11%	20*	?
O=S(=O)(c1ccc2c(c1)OCCO2)N1CCN(S(=O)(=O)c2c(F)cc(F)cc2F)CC1	·	·	·	-13%	·	·
O=[N+]([O-])c1nn(-c2ccc3c(c2)OCCO3)n(O)c1=NCc1ccc(F)cc1	?	?	92*	-10%	103*	?
CCN1CCc2nc(NC(=O)Cc3ccc4c(c3)OCCO4)sc2C1	-6%	?	17	16%	8	?
O=C(Nc1ccccc1)OCc1cnc(Cl)s1	-19%[46.1 µM]	-17%[46.1 µM]	36	-9%	12	-1%
Nc1nc2ccccc2cc1-c1cccs1	·	·	94*	53%	61*	-24%
CCN1CCN(CCNC(=O)c2ccc(/C=C3/Sc4ccccc4N(Cc4ccccc4C)C3=O)cc2)CC1	·	·	-34	1%	-13	6.3µM*
BrC(=C\c1ccccc1)/C=N/N1CCN(c2ccccc2)CC1	?	?	46	16%	14	-15%
CC(C)c1ccc(O)c(NC(=O)c2cncc(Br)c2)c1	-2%	9%	36*	17%	19*	-15%
O=C(/C=C/c1ccc(Br)cc1)Nc1ccc(S(=O)(=O)Nc2ncccn2)cc1	1%	9%	-25	-11%	-5	?
CCn1c(CSc2nc3ccccc3n2C)nc2ccccc21	-5%	-21%	-5	-15%	5	-26%
COP1(=O)CC(O)C(O)C(COCc2ccccc2)O1 (stereo not drawn)	·	·	2	·	0	·
COc1ccccc1N1CCN(c2cc(=O)n(Cc3ccc(F)cc3)c(=O)[nH]2)CC1	·	·	-2	-28%	4	?
Cc1cccc(-c2noc(CCC(=O)NCCc3ccccc3)n2)c1	31%[46.1 µM]	0%[46.1 µM]	26	1%	3	-10%
O=C(/C=C/NCc1cccnc1)c1ccc(Br)cc1	2%	-4%	·	0%	·	13%
CN(C)CCCN(C(=O)COc1ccc(Cl)cc1)c1nc2cc3c(cc2s1)OCO3	?	?	-23	-7%	-4	-13%
Cn1cc(/C=C2/SC(=O)N(c3ccccc3)C2=O)c2ccccc21	12%	?	43	34%	25*	-7%
SMILES	Lassa entry inh	MARV entry inh	Shiga inhibitor	FMDV inh	CHX counter	HCV inh
COC(=O)c1sc(N)c(C(=O)OC)c1COC(=O)CCNS(=O)(=O)c1ccc(C)cc1	?	-20%	-7	-10%	1	?
Cc1cc(NC(=O)CSc2nc3ccccc3cc2C#N)no1	8%	-15%[46.1 µM]	39*	36%	17	5%
Cc1ccc(CNC(=O)NCc2noc3ccc(C)cc23)cc1	4%[46.1 µM]	·	·	-11%	·	·
COC(=O)CNC(=O)CCc1nnc(C2(c3ccc(Cl)cc3)CCC2)o1	·	·	39*	39%	45*	12%
O=C(c1cc2ccccc2o1)N1CCCCCC1	22%	19%	62*	67%	46*	5%
CCC(=O)NNc1nc2c(C)cc(C)cc2s1	?	?	20	13%	12	9%
CCN1CCc2nc(NC(=O)c3ccc4c(c3)OCCO4)sc2C1	?	1%	98*	38%	33*	-16%
CC1CCc2sc(C(=O)NCC3CCCO3)cc2C1 (stereo not drawn)	?	5%[46.1 µM]	·	27%	·	3%
NNC(=O)c1ccc(N2CCc3ccccc32)c([N+](=O)[O-])c1	-3%	?	-5	?	2	-7%
CN(C)c1ccc([P+](=O)c2ccc(N(C)C)cc2)cc1	0%[46.1 µM]	2%[46.1 µM]	15	44%	26	-3%
C/C(=N\NC(=O)c1cc(-c2cccc(OC(C)C)c2)nc2ccccc12)c1cccnc1	?	?	32	-2%	32	-10%
CCOCCCNC(=O)C(c1ccc(C)cc1)N(Cc1cccs1)C(=O)c1ccccc1O (stereo not drawn)	11µM*	?	-15	54%	1	2%
CN(C(=O)COc1ccc(Br)cc1Cl)C1CCCCC1	15%	-5%[46.1 µM]	53*	20%	24*	5%
O=C(Nc1ccccc1)N1CCN(Cc2ccc3c(c2)OCO3)CC1	·	4%	-14	-19%	-4	14%
CN(C)N=Nc1nc2c(c(=O)n(C)c(=O)n2C)n1CC1CO1 (stereo not drawn)	?	?	-5	-23%	-1	4µM*
OC(c1ccccn1)C(O)c1ccccn1 (stereo not drawn)	1%[46.1 µM]	3%	·	-19%	·	11%
Cc1sc(NC(=O)CCl)c(C(=O)c2ccccc2)c1C	?	2%	-7	?	12*	?
Cc1nn(C)c(Sc2ccccc2N)c1[N+](=O)[O-]	·	·	90	41%	29*	1%
Cn1c2ccccc2c(=O)c2ccc(F)cc21	·	·	18	41%	16*	-17%
O=C(NCC1CCCN(Cc2ccccc2F)C1)c1cccc(C(F)(F)F)c1 (stereo not drawn)	-10%	?	9	-25%	-2	11µM*
Cc1ccc(SCC(=O)Nc2ccc3c(c2)C(=O)NC3=O)cc1	11%[46.1 µM]	1%[46.1 µM]	-1	7%	-3	5%
Cc1c(C(=O)NCc2ccc3c(c2)OCCO3)sc(=O)n1Cc1ccccc1C#N	·	·	·	-23%	·	·
COc1ccc(N2C(=O)N3[C@H](c4ccc(Cl)cc4)[C@@H]4C(=O)N(C5CCCCC5)C(=O)[C@@H]4[C@]3(Cc3ccc(Cl)cc3)C2=O)cc1	·	·	64*	-9%	12*	24%
CCc1ccc(OCC(=O)N/N=C/c2cc([N+](=O)[O-])ccc2N2CCCCCC2)cc1	?	13%	-9	-10%	0	-23%
C/C(CC(C)(C)C1CCCCC1)=N\NC(N)=S	16µM*	?	-13	·	-2	2.8µM*
COc1ccc(Nc2nc(N)nc(CSc3nc(C)cc(C)n3)n2)cc1	?	?	49*	24%	18*	?
CC1CCCC(C)N1C(=O)c1ccc(S(=O)(=O)NCc2ccco2)cc1 (stereo not drawn)	20%	8%[46.1 µM]	46*	-12%	27*	11%
CCc1c(C(=O)NNC(=S)NCc2ccccc2)csc1C	-21%	?	-4	20%	6	6%
O=C(O)CCC(=O)NNC(=O)c1cccc(Br)c1	4%	1%	-13	-7%	1	2%

Compound activity: PubChem BioAssay, National Center for Advancing Translational Sciences (NCATS)
